Only some compounds are listed: those with a hit (about 1.6% of all), similar ones and a draw of the others.
Sa RN4220 lethal: kills Staphylococcus aureus RN4220; S. aureus RN4220 growth, OD600, 16 h; inhibition, % (test concentration not listed); hit rate 0.33% among 330,000; AID 1259311; in the data active = inhibition above about 85%;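 also: plate controls were untreated cells for no effect and reference antibiotic for full effect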
Sa ugtP lethal: growth inhibition of S. aureus ugtP deletion strain | S. aureus RN4220 ugtP deletion, OD600 growth, 16 h | growth inhibition, % (concentration not given with the values) | hit rate 0.54% among 330,000; in the data active = growth inhibition above about 68%;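 also: plate controls were untreated wells for no effect and antibiotic for full effect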
PfHsp40 yeast: restores yeast growth despite PfHsp40 toxicity; S. cerevisiae expressing PfHsp40, growth rescue, ATP luminescence; growth rescue, % at 12.5 µM; hit rate 0.68% among 340,000; in the data active = growth rescue above about 28%, passing the limit was not always enough; inconclusive = no clear call, values can overlap the other calls;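 also: yeast W303a lacking pdr1 and pdr3 grown in galactose medium; growth measured after three days at 30 °C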
BJeLR lethal: kills HRASV12-expressing BJeLR cells; AID 1554; hit rate 0.17% among 300,000; inhibition, % (concentration not given with the values); BJeLR (HRASV12) viability, CellTiter-Glo ATP luminescence, 48 h; in the data active = inhibition above about 50%; inconclusive = no clear call, values can overlap the other calls
CCHFV vOTU inh: blocks the CCHF virus ovarian tumor domain protease; CCHFV vOTU protease, Pep-AMC fluorescence; inhibition, % at 11.5 µM; hit rate 0.55% among 370,000; AID 651958; in the data active = inhibition above about 30%; also: 0% = vehicle wells with enzyme and 100% = no enzyme wells
Starred values were filed as active, the others as inactive.

Screening Cc1ccc(N=Cc2c(C)[nH]n(-c3nc4ccccc4[nH]3)c2=O)cc1 returned Sa RN4220 lethal 8, Sa ugtP lethal -6, PfHsp40 yeast -7, BJeLR lethal 103* and CCHFV vOTU inh -9.
Screening COc1cc(C=Nn2cnnc2)ccc1Oc1nc(Cl)ncc1F returned Sa RN4220 lethal 13 and Sa ugtP lethal 6.
COC(=O)c1nnn(CC(=O)Nc2cccc(OC)c2)c1C(=O)OC was read as Sa RN4220 lethal 4, Sa ugtP lethal 1, PfHsp40 yeast 80*, BJeLR lethal -9 and CCHFV vOTU inh 2.
Screening CSCCC(NC(=O)NCc1ccc(F)cc1)C(=O)O (stereo not drawn) returned Sa RN4220 lethal 2 and Sa ugtP lethal -4.
Screening COc1ccc(N(C(=O)c2ccncc2)S(=O)(=O)c2ccc(OC)c(OC)c2)cc1 returned Sa RN4220 lethal 2, Sa ugtP lethal -10, PfHsp40 yeast 1, BJeLR lethal 7 and CCHFV vOTU inh 7.
`O=C(c1cccc(F)c1)N1CCC(N2CCCCCC2)CC1` gave Sa RN4220 lethal 3, Sa ugtP lethal 0, PfHsp40 yeast 0, BJeLR lethal -8 and CCHFV vOTU inh 7.
Screening CCOc1ccc(OCC(=O)Nc2ccccc2C(F)(F)F)cc1 returned Sa RN4220 lethal 5, Sa ugtP lethal 5, PfHsp40 yeast 0, BJeLR lethal -2 and CCHFV vOTU inh 12.
CCN1C(=O)C2C(c3ccc(C)cc3)N3C(=O)N(c4cccc(Cl)c4)C(=O)[C@@]3(CC)C2C1=O (stereo partly drawn) was read as Sa RN4220 lethal 4 and Sa ugtP lethal 3.
Screening S=C1Cc2ccccc2N1 returned Sa RN4220 lethal -16, Sa ugtP lethal 20, PfHsp40 yeast 0, BJeLR lethal -5 and CCHFV vOTU inh 100*.
CCOC(=O)NC1Cc2ccccc2C1Sc1ccccn1 (stereo not drawn) was read as Sa RN4220 lethal 1, Sa ugtP lethal 9, PfHsp40 yeast 54*, BJeLR lethal 2 and CCHFV vOTU inh -3.
`CCC(ONc1ccccc1C(F)(F)F)(C(=O)NN(C)C)c1ccccc1` (stereo not drawn) gave Sa RN4220 lethal 0, Sa ugtP lethal 9, PfHsp40 yeast 54* and CCHFV vOTU inh 8.
Screening COc1ccc(NC(=O)C(=O)NCC2CCCN2S(=O)(=O)c2ccc(C)cc2)cc1 (stereo not drawn) returned Sa RN4220 lethal 3, Sa ugtP lethal 1, PfHsp40 yeast 1, BJeLR lethal 51* and CCHFV vOTU inh -5.
Screening CCOC(=S)SCC(=O)Nc1nc(-c2ccc(Br)cc2)cs1 returned Sa RN4220 lethal -13, Sa ugtP lethal 99*, PfHsp40 yeast 0, BJeLR lethal -14 and CCHFV vOTU inh 6.
For Cc1cc(C(C)(C)C)cc(C)c1Cn1c2[n+](c3ccc(C(F)(F)F)cc31)CCCCC2 the results were Sa RN4220 lethal 101*, Sa ugtP lethal 100*, PfHsp40 yeast 2, BJeLR lethal 6 and CCHFV vOTU inh 9.
CC[C@@H](C(=O)[C@@H](C)[C@@H](O)[C@H](C)CCc1ccc(C)c(O)c1C(=O)O)[C@H]1O[C@](CC)([C@H]2CC[C@](O)(CC)[C@H](C)O2)C[C@@H]1C was read as PfHsp40 yeast 184*, BJeLR lethal 2 and CCHFV vOTU inh 19.
Screening COc1ccc(C(=O)NCCS(=O)(=O)NCc2ccc(C)cc2)cc1 returned Sa RN4220 lethal 4, Sa ugtP lethal 6, PfHsp40 yeast 0, BJeLR lethal -6 and CCHFV vOTU inh -3.
`CS(=O)(=O)N(Cc1ccc(Cl)cc1)c1ccc(C(=O)NCC2CCCO2)cc1` (stereo not drawn) gave Sa RN4220 lethal 8, Sa ugtP lethal -3, PfHsp40 yeast 0, BJeLR lethal 6 and CCHFV vOTU inh 6.
O=C(/C=C/c1cccnc1)c1ccc([N+](=O)[O-])cc1 was read as Sa RN4220 lethal 0, Sa ugtP lethal -2, PfHsp40 yeast 1, BJeLR lethal -9 and CCHFV vOTU inh -7.
CC/C(=N\Nc1ccc([N+](=O)[O-])cc1)c1ccccc1 was read as PfHsp40 yeast 430* and BJeLR lethal -7.
CN(C/C=C/C#CC(C)(C)C)Cc1cccc2ccccc12 was read as PfHsp40 yeast 1, BJeLR lethal -9 and CCHFV vOTU inh -1.
CC1CCCCC1N(C)C1CCN(C(=O)CNC(=O)/C=C/c2cccc(Cl)c2)CC1 (stereo not drawn) was read as Sa RN4220 lethal 6, Sa ugtP lethal 12, PfHsp40 yeast 0, BJeLR lethal 90* and CCHFV vOTU inh 7.
CC(=NNc1cc(C)nc(-c2ccccc2O)n1)c1ccccc1 was read as Sa RN4220 lethal -12 and Sa ugtP lethal 8.
`CC1(C)Oc2ccc(NC(=O)C3COc4ccccc4O3)cc2O1` (stereo not drawn) gave Sa RN4220 lethal -6, Sa ugtP lethal -8, PfHsp40 yeast 41*, BJeLR lethal 16 and CCHFV vOTU inh -13.
`CC(=NO)c1ccc2c(c1)CC(C)O2` (stereo not drawn) gave Sa RN4220 lethal 2 and Sa ugtP lethal 2.
COc1cc2sc(-c3ccccc3OC)c(-c3ccc(OCCN4CCCCC4)cc3)c2cc1OC was read as PfHsp40 yeast -3 and CCHFV vOTU inh 5.
CC1(C)OC2C(COS(=O)(=O)O)OC(n3ccc(=O)[nH]c3=O)C2O1 (stereo not drawn) was read as Sa RN4220 lethal 7 and Sa ugtP lethal -1.
`O=[N+]([O-])c1cc([N+](=O)[O-])c2nonc2c1Nc1ccccc1O` gave Sa RN4220 lethal 16, Sa ugtP lethal 7, PfHsp40 yeast 1, BJeLR lethal 1 and CCHFV vOTU inh -1.
For COc1ccc(-c2nc3oc4cc(OC)ccc4c(=O)c3c(=O)n2Cc2ccco2)cc1 the results were Sa RN4220 lethal 28, Sa ugtP lethal 98*, PfHsp40 yeast 1, BJeLR lethal 6 and CCHFV vOTU inh 7.
Screening O=C(CCc1n[nH]c(=O)[nH]c1=O)NN=Cc1ccc(Br)o1 returned Sa RN4220 lethal 1 and Sa ugtP lethal 0.
`O=C(O)c1cccc2nc3ccccc3nc12` gave Sa RN4220 lethal 25, Sa ugtP lethal 5, PfHsp40 yeast 48*, BJeLR lethal -11 and CCHFV vOTU inh 3.
`CCc1nnc(NN=Cc2cc(C)c(C)cc2C)n1N` gave Sa RN4220 lethal 6 and Sa ugtP lethal -1.
Screening COC(=O)C1CC1C(NS(=O)(=O)c1ccccc1)c1ccccc1 (stereo not drawn) returned Sa RN4220 lethal 7 and Sa ugtP lethal 2.
Screening CC(C)(C)C(=O)Nc1ccc(C(=O)NCc2cccnc2)cc1 returned Sa RN4220 lethal -21, Sa ugtP lethal -5, PfHsp40 yeast 0, BJeLR lethal 3 and CCHFV vOTU inh -8.
COc1ccc(NC(=O)CSc2ccccn2)c([N+](=O)[O-])c1 was read as Sa RN4220 lethal 7, Sa ugtP lethal 5, BJeLR lethal -3 and CCHFV vOTU inh -5.
Screening O=[N+]([O-])c1cc2cccnc2c2ncccc12 returned Sa RN4220 lethal 4, Sa ugtP lethal -2, BJeLR lethal -16 and CCHFV vOTU inh -3.
Screening COC(=O)C1CC2CCC(O)CC2N1Cc1ccc(N2CCN(C)CC2)cc1 (stereo not drawn) returned Sa RN4220 lethal 7 and Sa ugtP lethal 2.
For CCCn1c(=O)c(C(=O)NCCc2ccc(OC)c(OC)c2)c(O)c2ccccc21 the results were Sa RN4220 lethal 6, Sa ugtP lethal -3, PfHsp40 yeast 192*, BJeLR lethal 10 and CCHFV vOTU inh 7.
Screening CN(C)c1ccc(-n2cccc2/C=C/[N+](=O)[O-])cc1 returned PfHsp40 yeast 230*, BJeLR lethal 9 and CCHFV vOTU inh 2.
